# Data reported in the supplement of paper PMC10849652.
# About 8,800 targets were measured; listed, in parts, are those with a hit and a random draw of the rest. About 0.5% of all pairs of compound and target were hits. Unmarked numbers belong to inactive results.
# Tests used:
# Assay in all cases: log2 fold change, soluble protein after heating vs DMSO (PISA); higher = thermal stabilisation; K562 lysate, 10 uM; active = over 0.2 and 3.5 SD of the protein, either way, in both replicates (recomputed)
# ibrutinib = compound: C=CC(=O)N1CCC[C@@H](n2nc(-c3ccc(Oc4ccccc4)cc3)c3c(N)ncnc32)C1 [ibrutinib]
# In short: (§1)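 To prepare the extract, K562 pellets were dounce-homogenised in PBS pH 7.4 with 1 mM MgCl2, giving crude material at 1 mg/mL protein. This was treated with 10 μM compound for 30 min, then heated in aliquots for 3 min over 48°C-58°C before pooling and addition of NP-40 to 0.5% at 4°C. Centrifugation at 21,000xg for 90 min left soluble protein in the supernatant, which TMTpro 16plex LC-MS/MS quantified with equalised channel sums. Results are log-two fold changes in thermal stability compared with solvent controls, from duplicates.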
# [1] = compound: CC(=O)c1cnc2ccc(-c3cc(Cl)c(O)c(Cl)c3)nc2c1N[C@H]1CC[C@H](CN(C)C)CC1
# In short: as §1
# ralimetinib = compound: CC(C)(C)Cn1c(N)nc2ccc(-c3[nH]c(C(C)(C)C)nc3-c3ccc(F)cc3)nc21 [ralimetinib]
# In short: as §1
# [2] = compound: CC(C)(O)CC(=O)NCCn1ccc2ncnc(Nc3ccc(Oc4cccc(C(F)(F)F)c4)c(Cl)c3)c21
# In short: as §1
# [3] = compound: CC(C)C1=C2N=C(C=C(N2N=C1)NCC3=CC=CC=C3)NCCCCCCN
# In short: as §1
# [4] = compound: CC1=C(C(CC(=O)N1)C2=CC=C(C=C2)C(F)(F)F)C(=O)NC3=C(C=C4C(=C3)C=NN4)F
# In short: as §1
# [5] = compound: CC1=C(C2=C(C=C1)C(=O)C3=CC=CC=C3N2CCCN)C
# In short: as §1
# [6] = compound: CC1=C(C=C(C=C1)NC(=O)C2=CC(=CC=C2)C(C)(C)C#N)NC3=CC4=C(C=C3)N=CN(C4=O)C
# In short: as §1
# [7] = compound: CC1=C(C=C(C=C1)NC(=O)C2=CC(=CC=C2)N(C)C)NC(=O)C3=CC=C(C=C3)O
# In short: as §1
# [8] = compound: CC1=CC=C(C=C1)SC2=C3C=C(SC3=CN=C2)C(=O)N
# In short: as §1
# vemurafenib = compound: CCCS(=O)(=O)Nc1ccc(F)c(C(=O)c2c[nH]c3ncc(-c4ccc(Cl)cc4)cc23)c1F [vemurafenib]
# In short: as §1
# [9] = compound: CCCS(=O)(=O)Nc1ccc(F)c(C(=O)c2c[nH]c3ncc(Cl)cc23)c1F
# In short: as §1
# barasertib = compound: CCN(CCCOc1ccc2c(Nc3cc(CC(=O)Nc4cccc(F)c4)[nH]n3)ncnc2c1)CCOP(=O)(O)O [barasertib]
# In short: as §1
# [10] = compound: CC[C@@H]1C(=O)N(C)c2cnc(Nc3ccc(C(=O)NC4CCN(C)CC4)cc3OC)nc2N1C1CCCC1
# In short: as §1
# volasertib = compound: CC[C@@H]1C(=O)N(C)c2cnc(Nc3ccc(C(=O)N[C@H]4CC[C@H](N5CCN(CC6CC6)CC5)CC4)cc3OC)nc2N1C(C)C [volasertib]
# In short: as §1
# [11] = compound: CCn1c(C(=O)N(C2CC2)C2CC2)cc2c3c(ncn3C)c(Nc3cc(C)n(C)n3)nc21
# In short: as §1
# [12] = compound: CCn1cc(-c2ccnc3[nH]c(-c4cccc(CN(C)C)c4)cc23)c(-c2ccc(NC(=O)N(C)C)cc2)n1
# In short: as §1
# [13] = compound: CN1CCC(CNc2ccc3ncc(-c4cccc(OC(F)(F)F)c4)n3n2)CC1
# In short: as §1
# saracatinib = compound: CN1CCN(CCOc2cc(OC3CCOCC3)c3c(Nc4c(Cl)ccc5c4OCO5)ncnc3c2)CC1 [saracatinib]
# In short: as §1
# sotrastaurin = compound: CN1CCN(c2nc(C3=C(c4c[nH]c5ccccc45)C(=O)NC3=O)c3ccccc3n2)CC1 [sotrastaurin]
# In short: as §1
# Chain of UniProt P54886 (P54886 whole entry, looked up): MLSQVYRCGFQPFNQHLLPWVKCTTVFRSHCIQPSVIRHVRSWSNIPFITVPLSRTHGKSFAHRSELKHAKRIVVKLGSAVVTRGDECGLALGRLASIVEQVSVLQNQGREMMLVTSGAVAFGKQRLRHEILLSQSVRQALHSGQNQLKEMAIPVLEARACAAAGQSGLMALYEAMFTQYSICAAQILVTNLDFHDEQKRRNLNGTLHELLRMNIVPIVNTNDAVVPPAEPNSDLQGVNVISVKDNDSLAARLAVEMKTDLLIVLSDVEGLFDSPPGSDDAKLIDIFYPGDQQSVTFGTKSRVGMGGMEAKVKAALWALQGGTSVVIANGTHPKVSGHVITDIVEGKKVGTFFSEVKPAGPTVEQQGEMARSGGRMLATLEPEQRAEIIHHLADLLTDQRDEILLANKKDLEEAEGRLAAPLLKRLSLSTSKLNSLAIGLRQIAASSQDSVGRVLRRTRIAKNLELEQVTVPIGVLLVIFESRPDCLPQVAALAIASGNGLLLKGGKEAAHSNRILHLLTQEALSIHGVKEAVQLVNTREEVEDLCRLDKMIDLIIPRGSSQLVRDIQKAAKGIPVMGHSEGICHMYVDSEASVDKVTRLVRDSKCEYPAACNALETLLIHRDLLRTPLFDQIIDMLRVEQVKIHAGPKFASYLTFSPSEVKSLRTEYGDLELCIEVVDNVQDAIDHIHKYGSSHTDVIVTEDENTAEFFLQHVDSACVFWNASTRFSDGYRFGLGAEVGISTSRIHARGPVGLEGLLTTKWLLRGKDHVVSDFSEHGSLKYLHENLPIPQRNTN
# Chain of UniProt P31749 (P31749 whole entry, looked up): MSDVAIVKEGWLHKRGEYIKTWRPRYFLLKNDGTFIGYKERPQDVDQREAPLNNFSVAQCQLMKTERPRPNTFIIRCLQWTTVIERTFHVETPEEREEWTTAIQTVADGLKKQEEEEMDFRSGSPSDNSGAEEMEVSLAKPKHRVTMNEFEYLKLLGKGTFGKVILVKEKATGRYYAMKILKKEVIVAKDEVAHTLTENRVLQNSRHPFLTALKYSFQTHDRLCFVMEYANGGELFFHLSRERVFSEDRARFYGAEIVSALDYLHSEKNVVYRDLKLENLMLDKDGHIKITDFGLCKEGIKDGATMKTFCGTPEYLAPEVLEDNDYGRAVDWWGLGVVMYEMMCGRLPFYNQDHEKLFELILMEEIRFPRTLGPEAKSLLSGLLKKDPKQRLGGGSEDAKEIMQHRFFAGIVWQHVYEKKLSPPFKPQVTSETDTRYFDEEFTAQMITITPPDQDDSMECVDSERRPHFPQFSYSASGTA
# Chain of UniProt P42330 (P42330 whole entry, looked up): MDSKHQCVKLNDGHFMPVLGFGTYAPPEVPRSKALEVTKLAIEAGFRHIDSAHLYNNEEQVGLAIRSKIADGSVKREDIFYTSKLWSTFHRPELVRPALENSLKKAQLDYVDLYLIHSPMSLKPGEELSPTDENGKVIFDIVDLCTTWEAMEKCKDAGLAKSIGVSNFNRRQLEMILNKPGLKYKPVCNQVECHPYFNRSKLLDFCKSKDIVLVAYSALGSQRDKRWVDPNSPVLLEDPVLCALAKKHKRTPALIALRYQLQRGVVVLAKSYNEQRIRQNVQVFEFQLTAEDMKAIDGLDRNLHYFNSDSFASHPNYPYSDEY
# Chain of UniProt Q9BRQ8 (Q9BRQ8 whole entry, looked up): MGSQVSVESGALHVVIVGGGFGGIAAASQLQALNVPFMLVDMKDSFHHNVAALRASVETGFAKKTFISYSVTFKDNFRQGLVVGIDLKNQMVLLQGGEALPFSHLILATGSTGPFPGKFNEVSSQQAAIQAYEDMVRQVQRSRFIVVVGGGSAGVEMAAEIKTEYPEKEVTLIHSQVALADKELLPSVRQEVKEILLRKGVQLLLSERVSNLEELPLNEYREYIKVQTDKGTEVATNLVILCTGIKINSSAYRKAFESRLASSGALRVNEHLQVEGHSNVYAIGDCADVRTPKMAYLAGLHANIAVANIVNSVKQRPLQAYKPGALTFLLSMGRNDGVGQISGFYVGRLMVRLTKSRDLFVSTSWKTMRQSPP
# Chain of UniProt Q9Y303 (Q9Y303 whole entry, looked up): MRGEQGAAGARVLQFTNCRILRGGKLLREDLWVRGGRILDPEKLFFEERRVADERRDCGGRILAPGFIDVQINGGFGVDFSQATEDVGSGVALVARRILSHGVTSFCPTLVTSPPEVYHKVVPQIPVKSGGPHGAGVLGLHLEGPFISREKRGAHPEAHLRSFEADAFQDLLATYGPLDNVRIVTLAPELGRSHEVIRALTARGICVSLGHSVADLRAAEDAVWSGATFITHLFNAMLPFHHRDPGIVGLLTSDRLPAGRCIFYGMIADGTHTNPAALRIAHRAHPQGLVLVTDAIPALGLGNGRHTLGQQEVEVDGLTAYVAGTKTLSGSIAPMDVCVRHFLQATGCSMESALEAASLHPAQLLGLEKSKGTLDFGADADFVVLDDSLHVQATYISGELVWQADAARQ
# Chain of UniProt Q96P48 (Q96P48 whole entry, looked up): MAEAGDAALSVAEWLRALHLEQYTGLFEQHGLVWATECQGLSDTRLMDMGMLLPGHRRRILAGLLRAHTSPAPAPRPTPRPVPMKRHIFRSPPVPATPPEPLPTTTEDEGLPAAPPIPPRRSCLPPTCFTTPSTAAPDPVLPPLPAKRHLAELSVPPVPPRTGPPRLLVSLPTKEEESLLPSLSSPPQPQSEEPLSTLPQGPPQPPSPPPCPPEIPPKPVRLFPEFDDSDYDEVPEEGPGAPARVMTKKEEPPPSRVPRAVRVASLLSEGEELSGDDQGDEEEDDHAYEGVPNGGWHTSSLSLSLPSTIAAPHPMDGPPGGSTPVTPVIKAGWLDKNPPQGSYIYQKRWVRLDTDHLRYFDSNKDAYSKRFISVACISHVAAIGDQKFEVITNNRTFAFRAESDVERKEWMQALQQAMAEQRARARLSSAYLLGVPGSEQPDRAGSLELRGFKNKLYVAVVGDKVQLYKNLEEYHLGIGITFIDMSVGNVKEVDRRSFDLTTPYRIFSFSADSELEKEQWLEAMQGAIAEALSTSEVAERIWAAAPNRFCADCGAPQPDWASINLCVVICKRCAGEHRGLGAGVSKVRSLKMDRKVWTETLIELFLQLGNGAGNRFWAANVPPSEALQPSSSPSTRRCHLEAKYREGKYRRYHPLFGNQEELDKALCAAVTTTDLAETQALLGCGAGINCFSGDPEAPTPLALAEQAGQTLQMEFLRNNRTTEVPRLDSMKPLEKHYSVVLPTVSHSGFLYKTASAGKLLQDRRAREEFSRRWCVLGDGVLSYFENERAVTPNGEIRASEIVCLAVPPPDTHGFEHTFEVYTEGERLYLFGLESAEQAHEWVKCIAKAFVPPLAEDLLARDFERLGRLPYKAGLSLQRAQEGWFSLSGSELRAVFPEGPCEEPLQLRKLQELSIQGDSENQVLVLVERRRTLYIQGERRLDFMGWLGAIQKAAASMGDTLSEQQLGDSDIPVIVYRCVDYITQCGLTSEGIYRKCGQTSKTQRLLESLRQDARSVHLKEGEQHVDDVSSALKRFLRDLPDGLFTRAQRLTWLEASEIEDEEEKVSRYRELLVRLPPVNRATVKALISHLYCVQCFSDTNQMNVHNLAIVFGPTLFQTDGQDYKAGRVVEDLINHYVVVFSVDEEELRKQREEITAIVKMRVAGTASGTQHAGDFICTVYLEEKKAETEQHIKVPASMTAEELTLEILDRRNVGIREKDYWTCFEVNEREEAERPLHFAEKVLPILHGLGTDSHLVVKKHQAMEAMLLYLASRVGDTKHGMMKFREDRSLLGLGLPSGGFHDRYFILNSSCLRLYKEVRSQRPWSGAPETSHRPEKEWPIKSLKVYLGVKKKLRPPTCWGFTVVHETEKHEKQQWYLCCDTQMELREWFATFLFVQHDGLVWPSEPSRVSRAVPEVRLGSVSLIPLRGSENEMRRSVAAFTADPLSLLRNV
# Chain of UniProt P08758 (P08758 whole entry, looked up): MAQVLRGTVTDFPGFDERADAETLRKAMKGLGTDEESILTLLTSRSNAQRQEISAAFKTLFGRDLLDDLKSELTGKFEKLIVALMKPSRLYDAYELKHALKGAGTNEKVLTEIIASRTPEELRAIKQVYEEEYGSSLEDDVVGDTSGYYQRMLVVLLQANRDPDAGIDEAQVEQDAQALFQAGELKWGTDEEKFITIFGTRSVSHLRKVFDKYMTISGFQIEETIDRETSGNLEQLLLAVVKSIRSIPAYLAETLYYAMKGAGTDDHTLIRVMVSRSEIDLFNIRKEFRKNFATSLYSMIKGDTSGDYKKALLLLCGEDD
# Chain of UniProt P39687 (P39687 whole entry, looked up): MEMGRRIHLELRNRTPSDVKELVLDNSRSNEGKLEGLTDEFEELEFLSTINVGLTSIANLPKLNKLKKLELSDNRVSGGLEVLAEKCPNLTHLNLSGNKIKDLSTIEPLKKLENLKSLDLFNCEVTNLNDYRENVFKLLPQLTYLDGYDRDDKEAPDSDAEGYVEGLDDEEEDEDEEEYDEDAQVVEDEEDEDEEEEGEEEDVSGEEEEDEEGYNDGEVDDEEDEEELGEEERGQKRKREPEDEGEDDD
# Chain of UniProt Q5VST6 (Q5VST6 whole entry, looked up): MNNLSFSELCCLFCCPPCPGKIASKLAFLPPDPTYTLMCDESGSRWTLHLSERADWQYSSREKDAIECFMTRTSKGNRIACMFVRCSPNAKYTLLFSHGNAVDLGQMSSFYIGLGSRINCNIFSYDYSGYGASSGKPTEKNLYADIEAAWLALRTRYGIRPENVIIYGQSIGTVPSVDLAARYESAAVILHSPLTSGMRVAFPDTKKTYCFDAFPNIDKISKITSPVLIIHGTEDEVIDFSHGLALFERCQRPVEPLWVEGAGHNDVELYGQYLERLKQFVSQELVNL
Target,log2 fold change (ibrutinib),log2 fold change [1],log2 fold change (ralimetinib),log2 fold change [2],log2 fold change [3],log2 fold change [4],log2 fold change [5],log2 fold change [6],log2 fold change [7],log2 fold change [8],log2 fold change (vemurafenib),log2 fold change [9],log2 fold change (barasertib),log2 fold change [10],log2 fold change (volasertib),log2 fold change [11],log2 fold change [12],log2 fold change [13],log2 fold change (saracatinib),log2 fold change (sotrastaurin)
ANP32A (UniProt P39687),0.003,-0.003,0.002,0.188,-0.041,-0.029,0.079,-0.025,-0.046,-0.018,-0.025,0.052,-0.007,-0.011,0.006,-0.008,-0.085,0.062,-0.033,-0.002
ALDH18A1 (UniProt P54886),0.006,0.007,0.021,-0.015,-0.001,-0.02,0.001,0.022,0.016,-0.018,0.052,-0.006,0.033,-0.054,-0.033,0.036,0.009,-0.005,0.003,0.014
ACSL4 (UniProt O60488),0.035,-0.012,0.051,-0.022,-0.015,0.027,-0.079,-0.044,0.052,0.021,0.061,-0.007,-0.006,-0.029,-0.001,0.036,0.008,-0.02,0.047,0.043
ANXA5 (UniProt P08758),-0.009,-0.005,0.014,0.038,-0.026,0.007,0.032,-0.024,0,0.005,-0.034,-0.011,0.003,-0.073,-0.001,0.059,0.022,-0.064,-0.008,0.024
AMDHD2 isoform 3 (UniProt Q9Y303),0.032,0.006,-0.059,-0.025,-0.011,0.009,0.013,-0.015,-0.017,-0.017,0.009,0.019,-0.021,0.003,0.015,-0.024,-0.031,0.005,-0.007,0.019
AHCYL1 (UniProt O43865),0.014,-0.02,-0.004,0.022,0.003,0.016,-0.065,-0.028,0.009,0.021,0.018,0.021,-0.001,0.001,-0.073,-0.021,-0.055,-0.012,-0.021,0.006
ABHD17B (UniProt Q5VST6),0.067,-0.031,-0.053,-0.037,-0.036,-0.076,0.001,0.013,0.127,0.018,0.051,-0.002,-0.073,0.234,0.094,-0.034,0.08,0.054,0.092,-0.002
ALDH6A1 (UniProt Q02252),0.128,-0.006,-0.064,-0.043,0.008,-0.088,-0.191,0.025,-0.066,-0.02,0.055,0.027,0.043,-0.009,-0.025,0.015,-0.111,0.022,-0.324 (active),-0.082
ADK (UniProt P55263),-0.028,0.107,0.313,-0.027,-0.05,-0.073,-0.059,-0.007,-0.008,-0.005,-0.052,-0.036,-0.054,0.458 (active),0.437 (active),-0.027,0.044,0.155,0.043,0.343
AKT1 (UniProt P31749),0.028,0.013,0.005,-0.023,0.009,0.003,-0.009,0,-0.006,0.019,0.071,0.011,-0.023,-0.019,-0.026,-0.031,-0.068,0.055,0.055,0.051
AKR1C3 (UniProt P42330),-0.033,0.016,-0.028,-0.003,-0.039,0.011,0.247 (active),0.02,-0.035,0.001,0.01,0.023,-0.033,0.091,-0.027,-0.05,-0.034,0.059,0.187,0.044
ARAP1 (UniProt Q96P48),-0.01,0.002,0.016,0.028,0.003,0.02,-0.01,0.005,0.057,0.006,-0.014,0.006,0.013,-0.034,-0.085,0.029,-0.076,0.015,-0.001,0.006
AGO4 (UniProt Q9HCK5),0.034,-0.035,0.022,-0.011,-0.049,0.025,0.05,0,-0.013,-0.024,0.033,0.003,0.04,-0.003,0.017,-0.003,0.036,0.041,-0.011,-0.021
ACTG1 (UniProt I3L4N8),0.191,0.053,-0.019,0.065,-0.184,0.038,-0.677 (active),-0.181,-0.006,0.033,0.131,-0.062,0.218,-0.208,-0.006,-0.384,0.94,-0.091,-0.002,0.001
ANLN (UniProt Q9NQW6),0.025,-0.027,0.02,-0.001,-0.014,0.02,-0.01,0.026,0.029,-0.04,-0.012,0.019,0.003,0.01,-0.014,-0.035,-0.067,-0.014,0.002,0.009
AIFM2 (UniProt Q9BRQ8),-0.016,-0.075,0.028,0.643 (active),0.275,-0.033,-0.161,-0.04,-0.051,0.024,-0.19,0.091,-0.029,-0.018,-0.004,-0.089,-0.057,0.149,-0.062,0.036
